Laboratory results taken from PubChem BioAssay AID1159580 (chemical genetic matrix, 2015).
Several values for one entry are separate records, joined by “and”; a condition that tells them apart may be missing. Identical values can stand only once. In all, about 5,500 compounds went through this assay and about 2,000 (36%) were called active. Roughly 18% stayed inconclusive and do not appear here. Rule as the data show it: active = normalized growth mostly below about 0.91 (no sharp cut-off); inconclusive = no clear call, values can overlap the other calls; inactive = mostly above about 0.92. The list shows a part of the results.

Assay: chemical genetic growth profiling, strain panel (AID 1159580);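 also: tested at 20 µM; growth read once vehicle control cultures reached saturation at 30 °C; 1 = growth at the plate median or of vehicle wells; lower values mean less growth of the strain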
Settings: S. cerevisiae deletion strains, growth OD

Measured: normalized growth

CC1(C)C2CC(=O)O[C@@]3(C)C4=CC(=O)O[C@@H](c5ccoc5)[C@]4(C)CCC3[C@@]2(C)C=C[C@H]1O (stereo partly drawn)
inactive: locus YAL013W, strain DEP1, hits give low values 0.997 | locus YAL021C, strain ccr4, hits give low values 0.993 | locus YAL026C, strain drs2, hits give low values 0.98 | locus YAL030W, strain snc1, hits give low values 0.978 | locus YBL061C, strain skt5, hits give low values 0.986 | locus YBR009C, strain hhf1, hits give low values 0.991 | locus YBR021W, strain FUR4, hits give low values 1.01 | locus YBR023C, strain chs3, hits give low values 0.97 | locus YBR171W, strain sec66, hits give low values 0.966 | locus YBR229C, strain ROT2, hits give low values 1.01 | locus YBR231C, strain swc5, hits give low values 0.985 | locus YBR279W, strain paf1, hits give low values 0.985 | locus YCL011C, strain gbp2, hits give low values 0.967 | locus YCL016C, strain dcc1, hits give low values 1.01 | locus YCL029C, strain bik1, hits give low values 0.989 | locus YCL061C, strain MRC1, hits give low values 0.999 | locus YCL069W, strain vba3, hits give low values 0.971 | locus YCR088W, strain abp1, hits give low values 0.974 | locus YDL005C, strain med2, hits give low values 0.975 | locus YDL035C, strain GPR1, hits give low values 1.03 | locus YDL040C, strain nat1, hits give low values 0.974 | locus YDL074C, strain BRE1, hits give low values 1.01 | locus YDL101C, strain DUN1, hits give low values 0.999 | locus YDL134C, strain PPH21, hits give low values 1.01 | locus YDL185W, strain tfp1, hits give low values 0.999 | locus YDL192W, strain arf1, hits give low values 0.988 | locus YDR001C, strain nth1, hits give low values 0.99 | locus YDR069C, strain doa4, hits give low values 0.98 | locus YDR101C, strain arx1, hits give low values 1 | locus YDR137W, strain rgp1, hits give low values 1.01 | locus YDR159W, strain sac3, hits give low values 0.953 | locus YDR162C, strain NBP2, hits give low values 0.998 | locus YDR195W, strain ref2 0.961 | locus YDR297W, strain sur2, hits give low values 0.983 | locus YDR318W, strain mcm21, hits give low values 0.989 | locus YDR334W, strain swr1, hits give low values 0.981 | locus YDR335W, strain msn5, hits give low values 0.979 | locus YDR388W, hits give low values 0.99 | locus YDR392W, strain spt3, hits give low values 0.984 | locus YDR502C, strain sam2, hits give low values 0.998 | locus YEL003W, strain gim4, hits give low values 0.978 | locus YEL037C, strain rad23, hits give low values 0.984 | locus YEL061C, strain CIN8 (second series), hits give low values 0.972 | locus YER015W, strain faa2, hits give low values 0.975 | locus YER016W, strain bim1, hits give low values 0.988 | locus YER110C, hits give low values 0.983 | locus YER111C, strain swi4, hits give low values 0.975 | locus YER155C, strain BEM2 (second series), hits give low values 1 | locus YER155C, strain BEM2, hits give low values 1.01 | locus YER167W, strain BCK2, hits give low values 1.02 | locus YFR010W, strain ubp6, hits give low values 0.971 | locus YGL078C, strain dbp3, hits give low values 0.982 | locus YGL086W, strain mad1, hits give low values 0.988 | locus YGL167C, strain pmr1, hits give low values 0.989 | locus YGL173C, strain kem1, hits give low values 0.98 | locus YGL227W, strain vid30, hits give low values 0.98 | locus YGL240W, strain doc1, hits give low values 0.968 | locus YGL248W, strain PDE1, hits give low values 1 | locus YGL253W, strain hxk2, hits give low values 0.948 | locus YGR078C, strain PAC10, hits give low values 1 | locus YGR135W, strain pre9, hits give low values 0.969 | locus YGR252W, strain gcn5, hits give low values 0.97 | locus YHR013C, strain ard1, hits give low values 0.973 | locus YHR027C, strain rpn1, hits give low values 0.983 | locus YHR030C, strain SLT2, hits give low values 1.01 and 0.99 | locus YHR079C, strain IRE1 (second series), hits give low values 0.988 | locus YHR079C, strain IRE1, hits give low values 0.987 | locus YHR094C, strain hxt1, hits give low values 0.987 | locus YHR129C, strain ARP1, hits give low values 1.01 | locus YHR142W, strain chs7, hits give low values 0.964 | locus YHR200W, strain rpn10, hits give low values 0.989 | locus YIL066C, strain RNR3, hits give low values 1.02 | locus YIL073C, strain SPO22, hits give low values 0.988 | locus YIL125W, strain kgd1, hits give low values 0.991 | locus YIR030C, strain dcg1, hits give low values 0.975 | locus YJL092W, strain hpr5, hits give low values 0.971 | locus YJL095W, strain BCK1 (second series), hits give low values 0.982 | locus YJL095W, strain BCK1, hits give low values 0.986 and 0.978 | locus YJL115W, strain asf1, hits give low values 0.987 | locus YJL129C, strain trk1, hits give low values 0.956 | locus YJL134W, strain LCB3, hits give low values 1.01 | locus YJL154C, strain vps35, hits give low values 0.99 | locus YJL164C, strain tpk1, hits give low values 1.01 | locus YJL166W, strain qcr8, hits give low values 0.98 | locus YJL168C, strain set2, hits give low values 0.98 | locus YJL187C, strain SWE1 (second series), hits give low values 0.997 | locus YJL187C, strain SWE1, hits give low values 0.983 | locus YJR043C, strain POL32, hits give low values 1.03 | locus YJR066W, strain TOR1, hits give low values 0.946 | locus YKL009W, strain mrt4, hits give low values 0.985 | locus YKL068W, hits give low values 1 | locus YKL085W, strain MDH1 (second series), hits give low values 0.993 | locus YKL085W, strain MDH1, hits give low values 0.993 | locus YKL160W, strain elf1, hits give low values 1.02 | locus YKR001C, strain vps1, hits give low values 0.997 | locus YKR026C, strain gcn3, hits give low values 0.977 | locus YKR091W, strain srl3, hits give low values 0.983 | locus YLL001W, strain dnm1, hits give low values 1 | locus YLL026W, hits give low values 0.971 | locus YLL041C, strain sdh2, hits give low values 0.976 | locus YLR027C, strain aat2, hits give low values 0.968 | locus YLR039C, strain RIC1, hits give low values 0.952 | locus YLR058C, strain SHM2, hits give low values 1.01 | locus YLR102C, strain apc9, hits give low values 0.982 | locus YLR113W, strain HOG1, hits give low values 0.969 | locus YLR221C, strain rsa3, hits give low values 0.975 | locus YLR258W, strain gsy2, hits give low values 0.98 | locus YLR262C, strain YPT6 (second series), hits give low values 1.01 | locus YLR268W, strain sec22, hits give low values 1.01 | locus YLR320W, strain mms22, hits give low values 0.993 | locus YLR330W, strain CHS5, hits give low values 1.01 | locus YLR342W, strain FKS1, hits give low values 0.977 | locus YLR357W, strain rsc2, hits give low values 1 | locus YLR370C, strain arc18, hits give low values 0.958 | locus YLR371W, strain rom2, hits give low values 0.992 | locus YLR384C, strain iki3, hits give low values 0.986 | locus YLR418C, strain cdc73, hits give low values 0.955 | locus YML016C, strain PPZ1, hits give low values 1.01 | locus YML032C, strain rad52, hits give low values 1 | locus YML120C, strain ndi1, hits give low values 0.959 | locus YML124C, strain tub3, hits give low values 0.983 | locus YMR058W, strain fet3, hits give low values 0.986 | locus YMR078C, strain ctf18, hits give low values 0.985 | locus YMR125W, strain sto1, hits give low values 0.993 | locus YMR129W, hits give low values 0.992 | locus YMR205C, strain PFK2, hits give low values 1.04 | locus YMR223W, strain ubp8, hits give low values 0.971 | locus YMR231W, strain pep5, hits give low values 0.948 | locus YMR263W, strain SAP30, hits give low values 1.02 | locus YMR307W, strain GAS1, hits give low values 0.922 | locus YNL067W, strain RPL9B, hits give low values 0.999 | locus YNL071W, strain lat1, hits give low values 0.987 | locus YNL153C, strain GIM3, hits give low values 1 | locus YNL183C, strain NPR1, hits give low values 0.962 | locus YNL209W, strain ssb2, hits give low values 1.01 | locus YNL233W, strain BNI4, hits give low values 0.992 | locus YNL248C, strain rpa49, hits give low values 0.98 | locus YNL250W, strain rad50, hits give low values 0.984 | locus YNL271C, strain bni1, hits give low values 0.995 | locus YNL298W, strain CLA4, hits give low values 1 | locus YNL307C, strain MCK1, hits give low values 0.991 | locus YNL322C, strain KRE1 (second series), hits give low values 0.962 | locus YNR049C, strain mso1, hits give low values 0.981 | locus YNR052C, strain pop2, hits give low values 0.983 | locus YOL006C, strain TOP1, hits give low values 1.03 | locus YOL012C, strain htz1 0.912 | locus YOL147C, strain pex11, hits give low values 0.989 | locus YOR001W, strain rrp6, hits give low values 0.95 | locus YOR061W, strain CKA2, hits give low values 1.01 | locus YOR069W, strain VPS5, hits give low values 1 | locus YOR070C, strain gyp1, hits give low values 0.984 | locus YOR080W, strain dia2, hits give low values 0.963 | locus YOR083W, strain WHI5, hits give low values 1.02 | locus YOR106W, strain vam3, hits give low values 0.989 | locus YOR136W, strain idh2, hits give low values 0.998 | locus YOR144C, strain elg1, hits give low values 0.993 | locus YOR184W, strain ser1, hits give low values 1.02 | locus YOR231W, strain MKK1, hits give low values 0.998 | locus YOR265W, strain rbl2, hits give low values 0.966 | locus YOR270C, strain vph1, hits give low values 0.951 | locus YOR290C, strain snf2, hits give low values 0.974 | locus YOR316C, strain cot1, hits give low values 0.981 | locus YPL051W, strain arl3, hits give low values 0.987 | locus YPL078C, strain atp4, hits give low values 1.01 | locus YPL106C, strain sse1, hits give low values 1.02 | locus YPL240C, strain hsp82, hits give low values 0.967 | locus YPL241C, strain CIN2, hits give low values 1.01 | locus YPL256C, strain CLN2, hits give low values 0.967 | locus YPR119W, strain clb2, hits give low values 0.981 | locus YPR141C, strain kar3, hits give low values 0.987 | locus YPR163C, strain tif3, hits give low values 0.994 | locus YPR167C, strain met16, hits give low values 0.983 | strain wtn01, hits give low values 1.02
